Reference: PubChem BioAssay (Tox21)
Inconclusive results are not listed. Values without a mark were called inactive. Calls follow the shape of the dose curve; as a rule, active = well fitted activation curve with a large enough effect in the repeat runs; inconclusive = weak or mixed curves; inactive = flat fitted curve, though single readings scatter.

Experiment: A CellTox Green Cytotoxicity Assay to monitor cytotoxicity in HepG2 cells - 32 hour (AID 1224883); also: nearly all actives have a fitted effect of over 50% in size
Conditions: CellTox Green fluorescence; series mostly up to 76.8 µM; cytotoxicity increase: at the top concentration
Excerpt: National Center for Advancing Translational Sciences [NCATS]
NIH Chemical Genomics Center [NCGC]
U.S. Environmental Protection Agency [EPA]
National Institutes of Environmental Health Sciences [NIEHS]
National Toxicology Program [NTP]
Cell-based models are critical for drug discovery. Determining the natural cytotoxic effects resulting from test compounds is an essential research activity. A CellTox Green Cytotoxicity Assay to monitor cytotoxicity in real time of continues cell culture during 40 hours of the compound treatment was used to screen Tox21 10K library compounds in HepG2 cells. CellTox Green Cytotoxicity Assay is a nonlytic, homogeneous, biofluorescent method to measure cytotoxicity in cell culture after experimental manipulation. The assay system uses a proprietary asymmetric cyanine dye that is excluded from viable cells but preferentially stains the dead cell's DNA. […] Viable cells produce no appreciable increases in fluorescence. Therefore, the fluorescence signal produced by the binding interaction with dead cell DNA is proportional to cytotoxicity.
The mixture of HepG2 cell suspension and reagents were dispensed at 600cells/6 ul/well in 1536-well tissue culture treated black solid bottom plates using a Multidrop dispenser. After the assay plates were incubated at a 37 C/5% CO2 incubator for 5 hours, 23 nL of compounds dissolved in DMSO, positive and negative controls was transferred to the assay plate by a pintool work station. The plates were incubated at 37 C for 40 hours. The fluorescence intensity were measured at 0h, 8h, 16h, 24h, 32h and 40h time points using ViewLux plate reader during compound treatment.
% is scaled to controls: 0 for no effect and ±100 for the full control effect.

| Compound | cytotoxicity increase |
| --- | --- |
| CCC(C)(CCCC(C)C)OC(C)=O (stereo not given) | 5.04% |
| C1CCC2=NCCCN2CC1 | 5.73% |
| NS(=O)(=O)Cc1noc2ccccc12 | -4.81% [at 35.3 µM] |
| C=CC(=O)OCCCl | 25.3% |
| CC(CO)(CO)[N+](=O)[O-] | 1.22% |
| CCCCOCCOC(=O)COc1cc(Cl)c(Cl)cc1Cl | -8.75% |
| CCCCOC(=O)CCC(C)=O | -7.73% |
| N[C@H](C(=O)O)[C@@H](O)c1ccc(O)c(O)c1 | -7.25% [at 35.3 µM] |
| CC1=NN(c2cc(S(=O)(=O)O)ccc2Cl)C(=O)C1N=Nc1ccccc1 (stereo not given) | 2.38% |
| CC/C=C\CCOC(C)OCC (stereo not given) | -2.3% [at 35.3 µM] |
| O=[N+]([O-])c1cncn1CCN1CCOCC1 | 18.5% [at 35.3 µM] |
| CNCCO | -7.47% |
| CC[N+](CC)(CC(=O)Nc1c(C)cccc1C)Cc1ccccc1 (tested in a mixture with another compound) | 0.54% [at 35.3 µM] |
| COc1c(N2CCNC(C)C2)c(F)cc2c(=O)c(C(=O)O)cn(C3CC3)c12 (stereo not given) | -8.85% [at 35.3 µM] |
| CC1=C(C/C=C(\C)CCC[C@H](C)CCC[C@H](C)CCCC(C)C)C(=O)c2ccccc2C1=O | 5.63% [at 35.3 µM] |
| CN1CCC(=C2c3ccccc3CCc3cccnc32)CC1 | -1.24% [at 35.3 µM] |
| c1coc(CNc2ncnc3nc[nH]c23)c1 | 0.583% |
| CCN[C@H]1C[C@H](C)S(=O)(=O)c2sc(S(N)(=O)=O)cc21 | -6.64% [at 35.3 µM] |
| CCC(C(=O)NC(=O)NC(C)=O)c1ccccc1 (stereo not given) | -1.6% [at 35.3 µM] |
| CC1=NS(=O)(=O)c2cc(Cl)ccc2N1 | -4.37% [at 35.3 µM] |

| Compound | cytotoxicity increase |
| --- | --- |
| O=C(O)CCSCCC(=O)O | 2.1% |
| CN(C)CCN(C)CCN(C)C | 2.09% |
| CCCCN(CCC(=O)OCC)C(C)=O | -5.41% |
| CCCCCCC1CCC(=O)O1 (stereo not given) | 6.49% |
| C[N+]1(CC2COC(c3ccccc3)(c3ccccc3)O2)CCCCC1 (stereo not given) | -0.506% [at 15.8 µM] |
| CC(=O)N[C@H]1[C@H]([C@H](O)[C@H](O)CO)OC(C(=O)O)=C[C@@H]1N=C(N)N | -12.9% [at 35.3 µM] |
| C1CCC2(CCCCO2)OC1 | 8.26% |
| C[C@@H]1C[C@H]2[C@@H]3C[C@H](F)C4=CC(=O)C(Cl)=C[C@]4(C)[C@@]3(F)[C@@H](O)C[C@]2(C)[C@@]1(O)C(=O)CO | 1.59% [at 35.3 µM] |
| CN1CC(=O)N/C1=N/C(=O)Nc1cccc(Cl)c1 | -1.71% [at 35.3 µM] |
| CC(COc1ccccc1)NN (stereo not given) | -9.93% [at 35.3 µM] |
| CCOC(=O)OC(C)OC1=C(C(=O)Nc2ccccn2)N(C)S(=O)(=O)c2ccccc21 (stereo not given) | -2.16% [at 35.3 µM] |
| CCOC(=O)CCC(=O)OCC | -9.38% |
| Cc1nc(C2CCCCC2)c(-c2ccc(S(N)(=O)=O)c(F)c2)o1 | 9.45% [at 35.3 µM] |
| CCN[C@@H]1C[C@H](N)[C@@H](OC2OC(CN)=CCC2N)[C@H](O)[C@H]1O[C@H]1OC[C@](C)(O)[C@H](NC)[C@H]1O (stereo not given in full) | -3.76% [at 0.29 µM] |
| C=CCCC(=O)O | 7.68% |
| CCN1C=CN(C)C1C (stereo not given) | -5.17% |
| Nc1ccccn1 | -2.37% |
| CC(C)=CCC/C(C)=C/C#N | 5.34% |
| Nc1ccn([C@@H]2O[C@H](CO)[C@@H](O)C2O)c(=O)n1 (stereo not given in full) | 0% |
| CO[C@@]1(NC(=O)CSC[C@@H](N)C(=O)O)C(=O)N2C(C(=O)O)=C(CSc3nnnn3C)CS[C@@H]21 | -3.89% [at 35.3 µM] |
